# Experimental data reported in publication PMC7862700, “An all-to-all approach to the identification of sequence-specific readers for epigenetic DNA modifications on cytosine”.
# What was measured:
# Test in all cases: DAPPL (digital affinity profiling via proximity ligation, sequencing); 10 mM Tris-HCl pH 7.5, 50 mM NaCl, 1 mM DTT, 4% glycerol, room temperature, 30 min; GST-TFs on glutathione beads, 16-mer random dsDNA library, 0.1% formaldehyde crosslink after washing; high values mean tight binding
# [1] = biological target: T1, FLI1 (Homo sapiens, UniProt Q01543 1-452); conditions: protein: recombinant; tags: N-terminal GST; dsDNA, one strand shown
# T1 sequence: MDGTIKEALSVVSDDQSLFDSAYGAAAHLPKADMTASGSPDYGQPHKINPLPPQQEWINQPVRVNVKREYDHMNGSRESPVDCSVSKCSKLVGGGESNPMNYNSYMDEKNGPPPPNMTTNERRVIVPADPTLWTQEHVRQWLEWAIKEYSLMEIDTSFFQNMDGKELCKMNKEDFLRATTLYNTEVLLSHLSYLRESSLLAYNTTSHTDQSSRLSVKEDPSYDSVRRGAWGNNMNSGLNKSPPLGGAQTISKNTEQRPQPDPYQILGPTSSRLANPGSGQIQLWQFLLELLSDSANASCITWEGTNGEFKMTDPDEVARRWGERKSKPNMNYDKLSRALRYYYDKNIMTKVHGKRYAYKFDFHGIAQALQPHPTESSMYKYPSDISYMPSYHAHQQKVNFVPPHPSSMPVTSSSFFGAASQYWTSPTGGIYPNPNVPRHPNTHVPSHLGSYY
# In short: (§1)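 The binding signal reported is, for every hexamer, its read frequency for a factor over its read frequency for the tag-only sample. Reads came from pools of yeast-expressed, GST-fused human transcription factors on glutathione beads, barcoded with DNA and mixed with that sample, which were incubated with 200 nmole of a random double-stranded 16-mer DNA library in Tris/NaCl/DTT/glycerol buffer at room temperature for 30 min. After washing, the pools were crosslinked with 0.1% formaldehyde, proximity-ligated with BsaI/T4 ligase for 1 h at 37 °C, PCR-amplified and sequenced on an Illumina NextSeq500.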
# [2] = biological target: T2, ELK1 (Homo sapiens, UniProt P19419 1-428); conditions: protein: recombinant; tags: N-terminal GST; dsDNA, one strand shown
# T2 sequence: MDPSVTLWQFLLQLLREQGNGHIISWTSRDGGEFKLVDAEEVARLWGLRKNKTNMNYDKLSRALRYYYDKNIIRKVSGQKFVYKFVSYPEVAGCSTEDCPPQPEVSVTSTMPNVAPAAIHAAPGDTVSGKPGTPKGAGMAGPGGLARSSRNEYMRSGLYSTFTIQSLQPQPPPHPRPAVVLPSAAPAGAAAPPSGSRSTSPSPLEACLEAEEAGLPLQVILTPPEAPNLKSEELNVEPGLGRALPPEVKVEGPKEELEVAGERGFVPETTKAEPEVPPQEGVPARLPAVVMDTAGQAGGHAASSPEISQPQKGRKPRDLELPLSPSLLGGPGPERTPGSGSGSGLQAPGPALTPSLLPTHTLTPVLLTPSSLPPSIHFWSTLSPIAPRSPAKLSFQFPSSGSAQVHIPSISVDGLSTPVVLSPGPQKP
# In short: as §1
# [3] = biological target: T3, GABPA (Homo sapiens, UniProt Q06546 1-454); conditions: protein: recombinant; tags: N-terminal GST; dsDNA, one strand shown
# T3 sequence: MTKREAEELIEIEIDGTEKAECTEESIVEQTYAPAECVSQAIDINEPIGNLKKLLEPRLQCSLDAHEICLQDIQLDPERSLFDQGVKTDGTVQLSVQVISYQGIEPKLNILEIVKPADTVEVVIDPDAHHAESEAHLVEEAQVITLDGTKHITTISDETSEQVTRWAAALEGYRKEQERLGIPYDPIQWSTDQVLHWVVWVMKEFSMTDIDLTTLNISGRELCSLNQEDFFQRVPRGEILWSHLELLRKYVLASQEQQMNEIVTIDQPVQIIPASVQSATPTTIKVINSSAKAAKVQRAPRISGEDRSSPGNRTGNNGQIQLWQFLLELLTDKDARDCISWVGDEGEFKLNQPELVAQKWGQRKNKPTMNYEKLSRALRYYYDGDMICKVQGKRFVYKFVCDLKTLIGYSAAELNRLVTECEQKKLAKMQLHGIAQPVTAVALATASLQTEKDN
# In short: as §1
# [4] = biological target: T4, ERG (Homo sapiens, UniProt P11308 1-479); conditions: protein: recombinant; tags: N-terminal GST; dsDNA, one strand shown
# T4 sequence: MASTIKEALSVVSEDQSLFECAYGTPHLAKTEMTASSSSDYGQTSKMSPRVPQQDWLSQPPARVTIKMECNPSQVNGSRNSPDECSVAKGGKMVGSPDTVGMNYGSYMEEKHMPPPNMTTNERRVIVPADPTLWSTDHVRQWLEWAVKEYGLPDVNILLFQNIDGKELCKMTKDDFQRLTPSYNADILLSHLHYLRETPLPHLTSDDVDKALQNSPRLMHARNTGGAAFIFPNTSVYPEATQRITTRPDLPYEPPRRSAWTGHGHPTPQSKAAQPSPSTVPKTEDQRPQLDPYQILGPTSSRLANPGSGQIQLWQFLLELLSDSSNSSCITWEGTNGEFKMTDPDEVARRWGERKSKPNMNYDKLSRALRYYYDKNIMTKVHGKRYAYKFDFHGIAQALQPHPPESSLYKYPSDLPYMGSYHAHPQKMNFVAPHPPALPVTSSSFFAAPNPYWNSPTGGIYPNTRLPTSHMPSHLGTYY
# In short: as §1
# [5] = biological target: ELF1 (Homo sapiens, UniProt P32519 1-619); conditions: protein: recombinant; tags: N-terminal GST; dsDNA, one strand shown
# Sequence of ELF1 (P32519 whole entry): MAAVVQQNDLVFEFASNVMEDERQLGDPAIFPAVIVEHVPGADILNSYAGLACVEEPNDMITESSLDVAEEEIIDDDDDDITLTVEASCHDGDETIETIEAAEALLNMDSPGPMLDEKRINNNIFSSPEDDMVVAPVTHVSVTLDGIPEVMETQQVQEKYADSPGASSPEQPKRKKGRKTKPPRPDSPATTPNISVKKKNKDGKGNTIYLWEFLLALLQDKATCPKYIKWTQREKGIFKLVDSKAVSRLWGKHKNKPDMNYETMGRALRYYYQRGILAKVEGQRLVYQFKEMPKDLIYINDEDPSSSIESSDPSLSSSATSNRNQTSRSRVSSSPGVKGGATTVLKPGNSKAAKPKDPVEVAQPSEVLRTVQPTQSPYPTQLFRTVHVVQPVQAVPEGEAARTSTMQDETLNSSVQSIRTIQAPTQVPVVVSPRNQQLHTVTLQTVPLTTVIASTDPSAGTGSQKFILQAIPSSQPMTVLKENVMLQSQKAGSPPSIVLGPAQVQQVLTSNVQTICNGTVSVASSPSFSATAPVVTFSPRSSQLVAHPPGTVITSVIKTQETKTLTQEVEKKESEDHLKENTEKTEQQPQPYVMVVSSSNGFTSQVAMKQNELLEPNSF
# In short: as §1
# [6] = biological target: T5, EHF (Homo sapiens, UniProt Q9NZC4 1-300); conditions: protein: recombinant; tags: N-terminal GST; dsDNA, one strand shown
# T5 sequence: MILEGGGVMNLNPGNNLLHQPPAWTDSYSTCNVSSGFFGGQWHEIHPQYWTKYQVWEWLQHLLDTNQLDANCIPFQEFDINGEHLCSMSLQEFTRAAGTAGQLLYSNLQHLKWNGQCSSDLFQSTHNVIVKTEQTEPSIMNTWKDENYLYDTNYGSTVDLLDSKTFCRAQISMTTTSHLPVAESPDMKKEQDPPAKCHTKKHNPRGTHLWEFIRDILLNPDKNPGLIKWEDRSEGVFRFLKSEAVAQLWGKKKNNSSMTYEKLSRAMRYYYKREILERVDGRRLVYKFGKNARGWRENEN
# In short: as §1
# [7] = biological target: SPI1 (Homo sapiens, UniProt P17947 1-270); conditions: protein: recombinant; tags: N-terminal GST; dsDNA, one strand shown
# In short: as §1
# [8] = biological target: SPIB (Homo sapiens, UniProt Q01892 1-262); conditions: protein: recombinant; tags: N-terminal GST; dsDNA, one strand shown
# Sequence of SPIB (Q01892 whole entry): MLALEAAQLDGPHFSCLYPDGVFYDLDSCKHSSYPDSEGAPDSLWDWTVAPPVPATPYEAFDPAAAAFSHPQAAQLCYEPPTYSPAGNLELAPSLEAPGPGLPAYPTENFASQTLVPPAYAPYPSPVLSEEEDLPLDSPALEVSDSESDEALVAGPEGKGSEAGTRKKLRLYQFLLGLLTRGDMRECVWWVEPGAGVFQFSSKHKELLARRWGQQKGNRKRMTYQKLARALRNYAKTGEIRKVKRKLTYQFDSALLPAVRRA
# In short: as §1
# [9] = biological target: T6, ELK3 (Homo sapiens, UniProt P41970 1-407); conditions: protein: recombinant; tags: N-terminal GST; dsDNA, one strand shown
# T6 sequence: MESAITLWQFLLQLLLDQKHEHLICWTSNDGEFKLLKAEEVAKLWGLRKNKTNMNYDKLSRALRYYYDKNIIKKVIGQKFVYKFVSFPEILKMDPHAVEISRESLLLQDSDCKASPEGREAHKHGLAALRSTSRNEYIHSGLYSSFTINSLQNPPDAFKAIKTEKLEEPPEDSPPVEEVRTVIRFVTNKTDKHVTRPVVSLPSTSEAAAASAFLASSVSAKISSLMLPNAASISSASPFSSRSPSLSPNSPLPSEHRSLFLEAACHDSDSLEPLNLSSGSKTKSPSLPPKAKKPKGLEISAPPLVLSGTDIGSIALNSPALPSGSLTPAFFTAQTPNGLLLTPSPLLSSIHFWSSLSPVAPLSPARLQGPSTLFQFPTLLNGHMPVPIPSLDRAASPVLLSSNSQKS
# In short: as §1
# [10] = biological target: T7, FEV (Homo sapiens, UniProt Q99581 1-238); conditions: protein: recombinant; tags: N-terminal GST; dsDNA, one strand shown
# T7 sequence: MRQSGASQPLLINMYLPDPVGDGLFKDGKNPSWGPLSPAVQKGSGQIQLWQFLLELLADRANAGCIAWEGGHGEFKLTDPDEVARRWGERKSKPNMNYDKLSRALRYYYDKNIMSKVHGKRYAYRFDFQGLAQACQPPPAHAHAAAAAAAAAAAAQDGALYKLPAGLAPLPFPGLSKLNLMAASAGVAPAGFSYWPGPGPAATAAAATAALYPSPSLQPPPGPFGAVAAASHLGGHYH
# In short: as §1
# [11] = biological target: ETV5 (Homo sapiens, UniProt P41161 1-510); conditions: protein: recombinant; tags: N-terminal GST; dsDNA, one strand shown
# Sequence of ETV5 (P41161 whole entry): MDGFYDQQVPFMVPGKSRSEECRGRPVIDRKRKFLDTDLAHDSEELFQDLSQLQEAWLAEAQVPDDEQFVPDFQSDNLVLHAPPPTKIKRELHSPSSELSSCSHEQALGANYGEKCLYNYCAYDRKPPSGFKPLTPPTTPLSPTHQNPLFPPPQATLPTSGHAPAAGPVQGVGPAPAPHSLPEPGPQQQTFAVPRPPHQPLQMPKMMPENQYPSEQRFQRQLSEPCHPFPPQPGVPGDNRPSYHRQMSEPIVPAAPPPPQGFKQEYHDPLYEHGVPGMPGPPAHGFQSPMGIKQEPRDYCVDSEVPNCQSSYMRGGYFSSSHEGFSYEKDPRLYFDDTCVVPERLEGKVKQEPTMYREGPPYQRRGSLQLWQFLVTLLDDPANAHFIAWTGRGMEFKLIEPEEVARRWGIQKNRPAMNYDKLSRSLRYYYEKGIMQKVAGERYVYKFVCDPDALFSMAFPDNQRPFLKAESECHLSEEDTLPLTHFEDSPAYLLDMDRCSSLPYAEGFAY
# In short: as §1
# [12] = biological target: HSF1 (Homo sapiens, UniProt Q00613 1-529); conditions: protein: recombinant; tags: N-terminal GST; chain copies: 3; dsDNA, one strand shown
# Sequence of HSF1 (Q00613 whole entry): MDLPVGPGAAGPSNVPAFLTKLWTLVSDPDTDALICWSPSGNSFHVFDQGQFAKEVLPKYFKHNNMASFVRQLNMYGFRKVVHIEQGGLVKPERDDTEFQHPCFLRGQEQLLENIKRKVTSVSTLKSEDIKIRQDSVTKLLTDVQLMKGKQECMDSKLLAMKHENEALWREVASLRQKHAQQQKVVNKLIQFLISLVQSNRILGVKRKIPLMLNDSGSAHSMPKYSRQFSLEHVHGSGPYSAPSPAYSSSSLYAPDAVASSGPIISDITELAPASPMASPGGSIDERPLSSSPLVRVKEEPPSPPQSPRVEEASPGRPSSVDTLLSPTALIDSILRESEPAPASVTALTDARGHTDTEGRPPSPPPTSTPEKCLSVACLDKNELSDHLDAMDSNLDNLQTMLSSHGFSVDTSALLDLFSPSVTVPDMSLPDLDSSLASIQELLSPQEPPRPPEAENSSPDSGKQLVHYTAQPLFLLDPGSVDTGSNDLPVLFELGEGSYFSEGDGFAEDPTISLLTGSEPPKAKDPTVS
# In short: as §1
# [13] = biological target: T8, SPIC (Homo sapiens, UniProt Q8N5J4 1-248); conditions: protein: recombinant; tags: N-terminal GST; dsDNA, one strand shown
# T8 sequence: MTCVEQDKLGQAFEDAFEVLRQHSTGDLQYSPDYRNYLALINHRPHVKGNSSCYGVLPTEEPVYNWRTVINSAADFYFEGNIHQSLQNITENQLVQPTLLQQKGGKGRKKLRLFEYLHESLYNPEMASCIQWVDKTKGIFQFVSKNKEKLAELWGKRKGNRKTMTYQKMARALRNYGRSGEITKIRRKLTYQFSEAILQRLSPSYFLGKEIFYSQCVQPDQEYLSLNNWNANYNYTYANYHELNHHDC
# In short: as §1
# [14] = biological target: ELF4 (Homo sapiens, UniProt Q99607 1-663); conditions: protein: recombinant; tags: N-terminal GST; dsDNA, one strand shown
# Sequence of ELF4 (Q99607 whole entry): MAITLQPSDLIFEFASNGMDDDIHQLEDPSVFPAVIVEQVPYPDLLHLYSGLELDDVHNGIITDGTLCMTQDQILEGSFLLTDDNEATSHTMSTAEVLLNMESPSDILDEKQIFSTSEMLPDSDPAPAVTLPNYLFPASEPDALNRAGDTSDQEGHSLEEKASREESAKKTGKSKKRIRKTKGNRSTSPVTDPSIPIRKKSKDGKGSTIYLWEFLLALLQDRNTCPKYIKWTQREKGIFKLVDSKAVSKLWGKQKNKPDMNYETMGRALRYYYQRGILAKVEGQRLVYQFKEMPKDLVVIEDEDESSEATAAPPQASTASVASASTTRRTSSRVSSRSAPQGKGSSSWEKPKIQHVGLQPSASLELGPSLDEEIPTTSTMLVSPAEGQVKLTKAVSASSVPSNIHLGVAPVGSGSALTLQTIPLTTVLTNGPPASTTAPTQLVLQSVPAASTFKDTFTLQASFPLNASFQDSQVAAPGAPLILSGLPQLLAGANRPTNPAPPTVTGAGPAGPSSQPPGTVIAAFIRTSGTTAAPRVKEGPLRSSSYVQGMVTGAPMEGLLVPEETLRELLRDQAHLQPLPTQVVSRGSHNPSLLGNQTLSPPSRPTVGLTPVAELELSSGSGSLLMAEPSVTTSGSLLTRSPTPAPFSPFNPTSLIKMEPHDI
# In short: as §1
# [15] = biological target: T9, ELK4 (Homo sapiens, UniProt P28324-2 1-405); conditions: protein: recombinant; tags: N-terminal GST; dsDNA, one strand shown
# T9 sequence: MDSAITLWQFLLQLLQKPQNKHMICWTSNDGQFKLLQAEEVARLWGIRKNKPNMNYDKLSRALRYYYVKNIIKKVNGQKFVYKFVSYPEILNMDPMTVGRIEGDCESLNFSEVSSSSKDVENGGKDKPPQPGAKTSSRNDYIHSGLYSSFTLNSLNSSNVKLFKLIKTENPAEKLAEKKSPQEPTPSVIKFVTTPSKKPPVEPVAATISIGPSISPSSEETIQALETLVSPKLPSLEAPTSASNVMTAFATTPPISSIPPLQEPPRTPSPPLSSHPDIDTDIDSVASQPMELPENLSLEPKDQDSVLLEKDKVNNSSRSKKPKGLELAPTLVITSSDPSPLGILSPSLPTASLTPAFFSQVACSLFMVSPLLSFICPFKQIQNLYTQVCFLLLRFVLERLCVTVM
# In short: as §1
# [16] = biological target: T10, ETV2 (Homo sapiens, UniProt O00321 1-342); conditions: protein: recombinant; tags: N-terminal GST; dsDNA, one strand shown
# T10 sequence: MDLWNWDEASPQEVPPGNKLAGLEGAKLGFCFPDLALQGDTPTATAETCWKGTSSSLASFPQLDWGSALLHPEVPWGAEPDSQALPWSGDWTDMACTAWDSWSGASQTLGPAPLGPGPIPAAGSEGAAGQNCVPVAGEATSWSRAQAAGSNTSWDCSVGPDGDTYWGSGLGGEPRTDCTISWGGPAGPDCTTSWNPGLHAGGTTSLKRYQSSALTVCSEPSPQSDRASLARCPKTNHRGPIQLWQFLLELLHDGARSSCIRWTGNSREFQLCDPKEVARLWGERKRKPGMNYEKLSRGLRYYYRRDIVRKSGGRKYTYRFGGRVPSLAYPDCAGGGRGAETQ
# In short: as §1
# [17] = biological target: ETV1 (Homo sapiens, UniProt P50549 1-477); conditions: protein: recombinant; tags: N-terminal GST; dsDNA, one strand shown
# Sequence of ETV1 (P50549 whole entry): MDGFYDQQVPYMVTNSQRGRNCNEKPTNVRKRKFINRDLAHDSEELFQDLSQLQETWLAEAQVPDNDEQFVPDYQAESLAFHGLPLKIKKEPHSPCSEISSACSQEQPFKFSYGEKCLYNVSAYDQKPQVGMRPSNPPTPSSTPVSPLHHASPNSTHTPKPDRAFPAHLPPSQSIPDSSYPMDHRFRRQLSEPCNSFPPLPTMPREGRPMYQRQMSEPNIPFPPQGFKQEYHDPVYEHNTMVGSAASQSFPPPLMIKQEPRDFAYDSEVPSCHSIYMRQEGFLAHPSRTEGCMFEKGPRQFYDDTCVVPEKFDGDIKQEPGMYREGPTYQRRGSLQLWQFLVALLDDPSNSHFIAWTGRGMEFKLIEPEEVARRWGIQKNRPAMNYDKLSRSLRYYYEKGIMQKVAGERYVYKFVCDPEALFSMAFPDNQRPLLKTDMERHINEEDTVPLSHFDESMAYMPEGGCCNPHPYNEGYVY
# In short: as §1
sequence,measurement,setting,value
CACTCG,binding signal,[1],"1.1 fold enrichment (6-mer frequency, TF over GST control)"
same,binding signal,[2],"1.26 fold enrichment (6-mer frequency, TF over GST control)"
same,binding signal,[3],"1.08 fold enrichment (6-mer frequency, TF over GST control)"
same,binding signal,[4],"1.15 fold enrichment (6-mer frequency, TF over GST control)"
same,binding signal,[5],"1.2 fold enrichment (6-mer frequency, TF over GST control)"
same,binding signal,[6],"1.18 fold enrichment (6-mer frequency, TF over GST control)"
same,binding signal,[7],"1.01 fold enrichment (6-mer frequency, TF over GST control)"
same,binding signal,[8],"1.18 fold enrichment (6-mer frequency, TF over GST control)"
same,binding signal,[9],"1.2 fold enrichment (6-mer frequency, TF over GST control)"
same,binding signal,[10],"1.22 fold enrichment (6-mer frequency, TF over GST control)"
same,binding signal,[11],"1.13 fold enrichment (6-mer frequency, TF over GST control)"
same,binding signal,[12],"1.16 fold enrichment (6-mer frequency, TF over GST control)"
same,binding signal,[13],"1.08 fold enrichment (6-mer frequency, TF over GST control)"
same,binding signal,[14],"1.2 fold enrichment (6-mer frequency, TF over GST control)"
same,binding signal,[15],"1.24 fold enrichment (6-mer frequency, TF over GST control)"
same,binding signal,[16],"1.2 fold enrichment (6-mer frequency, TF over GST control)"
same,binding signal,[17],"1.09 fold enrichment (6-mer frequency, TF over GST control)"
